From PubChem BioAssay (NCATS)
“And” between values parts separate entries of the source, which are not always exact repeats. Equal entries are not always repeated. Inconclusive results are not listed. The source made the active and inactive calls. Unless noted, the call rests on the fitted dose curve; in most records, active means well fitted curve in the direction sought with a large enough effect; inconclusive means small, poorly fitted or top-dose-only effect, or another doubt; inactive means no such curve, though single readings can be large; an effect the other way counts as inactive or inconclusive.

Columns and labels:
[1] = biological target: Cytochrome P450 1A2 (Homo sapiens) (UniProt P05177); test: p450-cyp1a2 (AID 410; calls by dose curve; further: potency means the concentration at half of the fitted maximal effect;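 on activity change, negative = inhibition: -100% = full effect of reference inhibitor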)
How it was run: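 20nM CYP1A2, 100uM Luciferin-ME (=Km), 100mM KPO4; cpd 10 min RT; +NADPH regen, 60 min RT; stop/detect 20 min; luminescence. Normalized to furafylline 57 uM = full inhibition.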

[2] = biological target: Glucocorticoid receptor (Homo sapiens) (UniProt P04150); test: GR-GFP Redistribution (AID 450;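 active means compounds whose dose series gives a full or clear partial fitted curve of increased nuclear translocation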; further: potency means the concentration at half of the fitted maximal effect); settings: U2OS GR-GFP nuclear translocation, laser cytometry, 2 h
[3] = biological target: Glucocorticoid receptor (Homo sapiens) (UniProt P04150); test: GR-EFC Redistribution (AID 451; calls by dose curve; further: potency means the concentration at half of the fitted maximal effect); settings: CHO-K1 GR-EFC translocation, beta-gal luminescence, 2 h
How it was run: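 CHO-K1 cells expressing nuclear EA and GR-ED fragments of b-gal; compounds titrated up to 46 uM final, 2 h at 37 C. GR nuclear translocation read as complemented b-gal luminescence after 1 h RT detection.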

[4] = biological target: Mitogen-activated protein kinase 10 (Mus musculus) (UniProt Q61831); test: JNK3 AlphaScreen Assay (AID 530; active means well fitted curve in either direction with a large enough effect, not every such curve was filed as active;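 further: kinase came from lysate of stimulated human HepG2 cells; signal reports phosphorylation of biotinylated GST-cJun 1-79 at Ser73 with 10 µM ATP; on the % scale 0 is the no-effect control and ±100 the full control effect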)
How it was run: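 HepG2 lysate (IL-1b/TNFa pre-activated) + biotin-GST-cJun 1-79 + anti-pSer73 cJun; cpd titration, 15 min RT; ATP 10 uM start; Tris pH 7.6, MgCl2, DTT, vanadate; beads in EDTA buffer; AlphaScreen.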

[5] = biological target: 3',5'-cyclic-AMP phosphodiesterase 4B (Homo sapiens) (UniProt Q07343); test: qHTS Assay for Inhibitors of PDE-IV (AID 607; active means well fitted activation curve with a large enough effect in the main read-out, with a control signal flat, not every such curve was filed as active; further: % of control where 0% means no effect)
How it was run: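 The readout is membrane depolarisation from a cAMP-sensing CNG channel, detected with a potential dye at ex 535/em 590. Cells were HEK293-derived (endogenous PDE-IV) at 1000 cells/well, titrated up to 22.9 uM final.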

[6] = biological target: Ubiquitin carboxyl-terminal hydrolase 1 (Homo sapiens) (UniProt O94782); test: Inhibitors of USP1/UAF1: Pilot qHTS (AID 504865);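 further: rhodamine fluorescence freed from ubiquitin-rhodamine substrate followed over time; top concentration of the series differs between compounds; on the % scale 0 is the no-effect control and ±100 the full control effect; nearly all actives have a fitted effect of over 35% in size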
How it was run: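 Deubiquitinase activity followed as kinetic rhodamine fluorescence release from 150 nM Ub-Rho. 1 nM USP1/UAF1 with compound, after 15 min room-temperature preincubation, in HEPES pH 7.8 buffer containing TCEP, EDTA, BSA and Tween-20.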

[7] = biological target: DNA dC->dU-editing enzyme APOBEC-3G (Homo sapiens) (UniProt Q9HC16); test: qHTS for inhibitors of Vif-A3G interactions: Validation (AID 588379); further: 0% is about no effect
How it was run: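 Yellow fluorescence (Ex 488, Em 500-530) of Vif-coexpressing HeLa A3G-eYFP cells, scanned by Acumen cytometer, reports blocked A3G degradation. Cells plated at 700/well overnight at 37 deg C before compound addition, then a further overnight compound incubation at 37 deg C.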

[8] = system: Zika virus NS2B-NS3 protease; test: Primary screen GU AMC qHTS for Zika virus inhibitors (AID 1347154);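 further: 0% = no-inhibitor control and -100% = no-enzyme control; nearly all actives have a fitted effect of over 70% in size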
How it was run: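 Unlinked Zika NS2B hydrophilic domain–NS3 protease complex at 25 nM in 10 mM Tris-HCl pH 8.0, 0.01% Tween 20, with an AMC peptide substrate. Fluorescence change (340/450 nm) over 15 min at room temperature, normalized to controls, fitted to 4-parameter Hill.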

[9] = AP1 Signaling Pathway (AID 357; active means well fitted curve in either direction with a large enough effect, not every such curve was filed as active;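 further: ME-180 reporter cells stimulated with EGF at its EC50 level; on the % scale 0 is the no-effect control and ±100 the full control effect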); settings: ME-180 AP-1-bla reporter, EGF-induced, beta-lactamase ratio, 5 h
How it was run: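 AP-1-bla ME-180 cells, Opti-MEM + 0.5% dialyzed FBS, plated overnight 37 °C. Cpd titration + EC50 EGF, 5 h 37 °C. CCF4 2.5 h RT; ex 405, em 460/530 ratio → %activity, AC50.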

[10] = NFAT Signaling Pathway (AID 444; active means well fitted curve in either direction with a large enough effect, not every such curve was filed as active;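 further: carbachol stimulus at about its EC50 of 1 µM final; on the % scale 0 is the no-effect control and ±100 the full control effect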); settings: Jurkat NFAT-bla M1, carbachol, beta-lactamase ratio, 5 h
How it was run: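 Jurkat cells with NFAT-driven β-lactamase reporter and co-expressed M1 receptor, stimulated with carbachol (final 1 uM, ~EC50), compound titration, 5 h at 37 °C. CCF4 loaded 1 h at RT; 460/530 nm ratio gave %activity and AC50.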

[11] = Stat Signaling Pathway (AID 446; active means well fitted curve in either direction with a large enough effect, not every such curve was filed as active;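 further: ME-180 cervical cancer cells given 40 pM IL-6 alongside compound; SIE-controlled beta-lactamase reporter measured as 460/530 nm FRET emission ratio; on the % scale 0 is the no-effect control and ±100 the full control effect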); settings: ME-180 SIE beta-lactamase reporter, IL-6 stimulated, 5 h
How it was run: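 Emission at 460 and 530 nm (excitation 405 nm) reports SIE-controlled beta-lactamase in ME-180 cells. Cells received compound with 40 pM IL-6 for 5 hrs at 37 C; data scaled between 300 pM IL-6 and 125 nM JAK-inhibitor controls.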

[12] = biological target: Guanine nucleotide-binding protein G(i) subunit alpha-1 (Homo sapiens) (UniProt P63096); test: qHTS Assay for Inhibitors of RGS12 GoLoco Motif Activity (Green Fluorophore) (AID 879);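 further: 0% = labeled peptide with Gαi1 and full inhibition = labeled peptide alone without protein; negative values mean loss of peptide binding seen as reduced polarization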
How it was run: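 A drop in FITC polarization marked displacement of the FITC-tagged RGS12 GoLoco peptide (10 nM) from Gαi1 (50 nM). Compounds were incubated 10 min at room temperature in Tris pH 7.5 buffer containing 150 mM NaCl, 0.1 mM GDP and 0.05% NP40; unlabeled peptide titration served as control.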

[13] = biological target: Cytochrome P450 2C9 (Homo sapiens) (UniProt P11712); test: qHTS Assay for Inhibitors and Substrates of Cytochrome P450 2C9 (AID 883); further: on the % scale 0 is the no-effect control and ±100 the full control effect; nearly all actives have a fitted effect of over 60% in size
How it was run: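 Human CYP2C9 (10nM) with Luciferin-H at 100uM (its KM) in 25mM KPO4; compound preincubated 10 min at 37C, then NADPH regeneration for 60 min at 37C. Luciferin read by luminescence after detection reagent; normalized to 57uM sulphaphenazole as full inhibition.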

[14] = biological target: Cytochrome P450 2D6 (Homo sapiens) (UniProt P10635); test: qHTS Assay for Inhibitors and Substrates of Cytochrome P450 2D6 (AID 891); further: potency means the concentration at half of the fitted maximal effect; nearly all actives have a fitted effect of over 60% in size
How it was run: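 Luminescent read-out of luciferin formed by 5 nM human CYP2D6 demethylating 30 uM Luciferin-ME EGE (Km level) over 60 min at room temperature after NADPH regeneration addition. Data normalized to full inhibition by 1.43 uM quinidine.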

[15] = qHTS Assay for Identification of Small Molecule Antagonists for NFkB Signaling Pathway (AID 895; active means well fitted inhibition curve with a large enough effect in the signal ratio, with a control signal flat, not every such curve was filed as active; the % refers to the signal ratio; further: on the % scale 0 is the no-effect control and ±100 the full control effect)
How it was run: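 ME-180 NFkB-bla cells (beta-lactamase under NFkB response element), plated overnight, treated with compound then 10 pM TNF alpha (about EC50) for 5 hrs at 37 C. LiveBLAzer FRET read at 460/530 nm emission, 405 nm excitation.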

[16] = biological target: Cytochrome P450 2C19 (Homo sapiens) (UniProt P33261); test: qHTS Assay for Inhibitors and Substrates of Cytochrome P450 2C19 (AID 899); further: on the % scale 0 is the no-effect control and ±100 the full control effect; nearly all actives have a fitted effect of over 60% in size
How it was run: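 5 nM human CYP2C19 with 10uM Luciferin-H EGE (at KM) in 50mM KPO4, compound preincubated 10 min at 37C, then NADPH regeneration for 60 min at 37C. Luciferin read by luminescence after detection reagent; normalized to 57uM ketoconazole as full inhibition.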

[17] = qHTS Assay for Identification of Small Molecule Agonists for Thrombopoietin (TPO) Signaling Pathway (AID 917); further: on the % scale 0 is the no-effect control and ±100 the full control effect
How it was run: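 Luciferase reporter (Glycoprotein IIb promoter) in IL-3-deprived Ba/F3 cells carrying human TPO receptor; compounds co-added with 26 pM TPO, incubated 24 h, 37 C. Steadylite luminescence measured after 10 min.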

[18] = biological target: Pyruvate kinase (Leishmania mexicana) (UniProt Q27686); test: qHTS Validation Assay for Inhibitors of Leishmania Mexicana Pyruvate Kinase (AID 945);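 further: 0% = DMSO only neutral control wells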
How it was run: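 Read-out: luminescence from PKLight stop/detection reagent, data normalized to DMSO. Reaction: 0.2 nM E451W LmPYK, 0.5 mM PEP, 0.1 mM ADP, pH 7.2, 1 h room temperature.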

[19] = biological target: Pyruvate kinase PKM (Homo sapiens) (UniProt P14618); test: qHTS Assay for Activators of Human Muscle Pyruvate Kinase (AID 954; active means well fitted curve in the direction sought with a large enough effect, not every such curve was filed as active;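 further: 0% = uninhibited enzyme and -100% = no enzyme or full thiadiazolimine inhibition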)
How it was run: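 PKM2, human, >95% pure, 0.1 nM; PEP 0.5 mM (Km), ADP 0.1 mM; 50 mM imidazole pH 7.2, 50 mM KCl, 0.01% Tween 20, 0.05% BSA; 1 h RT; luciferase luminescence readout.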

[20] = biological target: Alpha-galactosidase A (Homo sapiens) (UniProt P06280); test: Counterscreen for Glucocerebrosidase Inhibitors: qHTS Assay for Human alpha-Galactosidase at pH 4.5 (AID 992); further: 0% is about no effect
How it was run: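 Fluorogenic 4-MU alpha-D-galactoside (80 uM) hydrolysis, 2 nM enzyme, pH 4.5 citrate buffer + 0.005% Tween-20; 20 min RT; NaOH/glycine pH 10 stop; Ex365/Em440. Compounds titrated 0.7 nM–77 uM; Hill-equation AC50.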

[21] = biological target: alpha-glucosidase (Oryza sativa, rice) (UniProt Q653V4); test: Counterscreen for Glucocerebrosidase Inhibitors: qHTS Assay for Rice alpha-Glucosidase at pH 5.0 (AID 997);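 further: 0% = full activity with enzyme and -100% = basal without enzyme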
How it was run: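 Endpoint fluorogenic assay at pH 5.0: compounds (0.7 nM to 77 uM) titrated against 4 nM rice enzyme and 400 uM 4-MU-alpha-glucoside for 20 min at room temperature; NaOH/glycine stop, read ex 365/em 440 nm, Hill-fitted AC50.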

[22] = biological target: Rap guanine nucleotide exchange factor 3 (Homo sapiens) (UniProt O95398); test: Confirmatory qHTS for agonist of cAMP-regulated guanine nucleotide exchange factor 3 (EPAC1) (AID 1645881);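 further: EPAC1 catalysed release of BODIPY-GDP from Rap1B seen as fluorescence loss; 100% = effect of cAMP agonist control; nearly all actives have a fitted effect of over 75% in size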
[23] = biological target: Rap guanine nucleotide exchange factor 4 (Homo sapiens) (UniProt Q8WZA2); test: Confirmatory qHTS for agonist of cAMP-regulated guanine nucleotide exchange factor 4 (EPAC2) (AID 1645884);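 further: nucleotide exchange releases bodipy-GDP from Rap1 and this lowers its fluorescence; on the % scale 0 is the no-effect control and ±100 the full control effect; nearly all actives have a fitted effect of over 65% in size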
[24] = biological target: Rap guanine nucleotide exchange factor 4 (Homo sapiens) (UniProt Q8WZA2); test: Confirmatory qHTS for antagonist of cAMP-regulated guanine nucleotide exchange factor 4 (EPAC2) (AID 1645885); further: potency means the concentration at half of the fitted maximal effect; nearly all actives have a fitted effect of over 25% in size

Chain of Glucocorticoid receptor (Homo sapiens) (P04150 whole entry, looked up, the tested form may be a part): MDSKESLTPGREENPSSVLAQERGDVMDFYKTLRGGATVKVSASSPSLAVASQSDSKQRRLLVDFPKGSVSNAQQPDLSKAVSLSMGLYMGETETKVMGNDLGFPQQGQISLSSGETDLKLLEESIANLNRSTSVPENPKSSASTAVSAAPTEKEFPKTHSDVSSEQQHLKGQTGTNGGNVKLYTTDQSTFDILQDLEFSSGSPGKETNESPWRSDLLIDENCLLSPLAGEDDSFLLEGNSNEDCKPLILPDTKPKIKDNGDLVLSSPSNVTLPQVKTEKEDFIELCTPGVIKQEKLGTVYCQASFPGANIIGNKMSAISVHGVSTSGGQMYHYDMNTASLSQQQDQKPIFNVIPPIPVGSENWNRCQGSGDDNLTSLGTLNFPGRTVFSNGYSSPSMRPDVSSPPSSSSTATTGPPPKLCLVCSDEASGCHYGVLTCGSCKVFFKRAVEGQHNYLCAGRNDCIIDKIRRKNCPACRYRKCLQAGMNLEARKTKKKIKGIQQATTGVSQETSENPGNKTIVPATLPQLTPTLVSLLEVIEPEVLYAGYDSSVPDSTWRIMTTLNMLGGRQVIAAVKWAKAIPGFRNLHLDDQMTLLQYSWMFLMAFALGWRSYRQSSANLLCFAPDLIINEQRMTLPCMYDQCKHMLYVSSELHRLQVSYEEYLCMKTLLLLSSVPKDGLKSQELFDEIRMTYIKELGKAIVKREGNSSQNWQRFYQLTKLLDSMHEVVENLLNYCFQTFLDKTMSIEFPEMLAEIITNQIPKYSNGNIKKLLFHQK
Chain of Cytochrome P450 1A2 (Homo sapiens) (P05177 whole entry, looked up): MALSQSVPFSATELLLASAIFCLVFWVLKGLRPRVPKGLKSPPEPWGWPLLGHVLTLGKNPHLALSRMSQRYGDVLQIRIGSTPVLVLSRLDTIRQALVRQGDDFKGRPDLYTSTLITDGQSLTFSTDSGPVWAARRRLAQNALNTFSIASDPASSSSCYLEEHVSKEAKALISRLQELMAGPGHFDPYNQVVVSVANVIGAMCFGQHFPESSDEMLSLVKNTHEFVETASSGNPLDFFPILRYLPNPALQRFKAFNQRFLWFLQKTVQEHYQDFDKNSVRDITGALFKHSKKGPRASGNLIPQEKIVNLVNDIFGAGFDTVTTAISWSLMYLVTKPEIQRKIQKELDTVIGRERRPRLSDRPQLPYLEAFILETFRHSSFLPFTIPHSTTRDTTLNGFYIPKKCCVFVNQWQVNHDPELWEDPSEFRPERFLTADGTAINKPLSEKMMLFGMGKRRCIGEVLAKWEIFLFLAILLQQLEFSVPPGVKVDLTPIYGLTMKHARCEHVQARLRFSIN
Chain of Cytochrome P450 2D6 (Homo sapiens) (P10635 whole entry, looked up): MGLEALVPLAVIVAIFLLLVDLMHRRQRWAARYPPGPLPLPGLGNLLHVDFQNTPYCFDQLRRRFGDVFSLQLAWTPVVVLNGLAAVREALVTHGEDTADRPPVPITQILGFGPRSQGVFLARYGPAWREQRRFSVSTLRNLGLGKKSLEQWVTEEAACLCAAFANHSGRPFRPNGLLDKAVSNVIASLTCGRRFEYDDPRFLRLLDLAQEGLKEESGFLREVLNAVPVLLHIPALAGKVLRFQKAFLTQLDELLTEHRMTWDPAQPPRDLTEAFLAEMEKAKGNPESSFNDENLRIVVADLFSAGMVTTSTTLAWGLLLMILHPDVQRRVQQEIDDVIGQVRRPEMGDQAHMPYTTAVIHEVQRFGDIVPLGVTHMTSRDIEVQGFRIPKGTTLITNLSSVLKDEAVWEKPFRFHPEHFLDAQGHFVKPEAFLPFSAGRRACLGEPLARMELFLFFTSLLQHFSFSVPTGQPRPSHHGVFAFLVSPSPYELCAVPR
Chain of 3',5'-cyclic-AMP phosphodiesterase 4B (Homo sapiens) (Q07343 whole entry, looked up): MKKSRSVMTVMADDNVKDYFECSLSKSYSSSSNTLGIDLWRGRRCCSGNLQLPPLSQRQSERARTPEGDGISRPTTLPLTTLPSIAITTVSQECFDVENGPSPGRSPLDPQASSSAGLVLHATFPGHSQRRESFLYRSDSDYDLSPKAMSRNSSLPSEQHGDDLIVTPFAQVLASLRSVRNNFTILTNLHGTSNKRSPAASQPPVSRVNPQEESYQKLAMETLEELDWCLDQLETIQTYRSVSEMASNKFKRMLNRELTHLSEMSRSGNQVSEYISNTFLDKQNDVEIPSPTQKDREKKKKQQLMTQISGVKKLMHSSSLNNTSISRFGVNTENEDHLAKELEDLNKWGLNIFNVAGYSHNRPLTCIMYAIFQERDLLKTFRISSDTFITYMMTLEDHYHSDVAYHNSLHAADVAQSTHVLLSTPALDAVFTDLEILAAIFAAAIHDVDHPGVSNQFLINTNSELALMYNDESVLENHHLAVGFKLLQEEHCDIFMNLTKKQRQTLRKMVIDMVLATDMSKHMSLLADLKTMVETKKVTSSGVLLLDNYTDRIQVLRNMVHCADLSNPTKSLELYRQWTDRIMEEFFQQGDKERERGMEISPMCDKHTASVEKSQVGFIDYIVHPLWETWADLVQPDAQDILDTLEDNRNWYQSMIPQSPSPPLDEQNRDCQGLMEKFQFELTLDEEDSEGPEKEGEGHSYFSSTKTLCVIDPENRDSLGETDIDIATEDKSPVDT
Chain of DNA dC->dU-editing enzyme APOBEC-3G (Homo sapiens) (Q9HC16 whole entry, looked up): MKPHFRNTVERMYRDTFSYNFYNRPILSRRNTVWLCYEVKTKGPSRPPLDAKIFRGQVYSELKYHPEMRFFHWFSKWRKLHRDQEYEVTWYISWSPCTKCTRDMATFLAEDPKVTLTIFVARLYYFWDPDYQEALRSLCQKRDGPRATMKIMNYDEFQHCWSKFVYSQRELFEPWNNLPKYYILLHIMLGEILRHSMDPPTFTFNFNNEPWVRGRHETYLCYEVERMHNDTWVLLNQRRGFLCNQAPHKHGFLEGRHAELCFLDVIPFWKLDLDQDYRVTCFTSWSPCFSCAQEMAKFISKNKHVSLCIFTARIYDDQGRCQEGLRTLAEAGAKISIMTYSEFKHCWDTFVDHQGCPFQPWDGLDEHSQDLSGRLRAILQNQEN
Chain of Rap guanine nucleotide exchange factor 4 (Homo sapiens) (Q8WZA2 whole entry, looked up): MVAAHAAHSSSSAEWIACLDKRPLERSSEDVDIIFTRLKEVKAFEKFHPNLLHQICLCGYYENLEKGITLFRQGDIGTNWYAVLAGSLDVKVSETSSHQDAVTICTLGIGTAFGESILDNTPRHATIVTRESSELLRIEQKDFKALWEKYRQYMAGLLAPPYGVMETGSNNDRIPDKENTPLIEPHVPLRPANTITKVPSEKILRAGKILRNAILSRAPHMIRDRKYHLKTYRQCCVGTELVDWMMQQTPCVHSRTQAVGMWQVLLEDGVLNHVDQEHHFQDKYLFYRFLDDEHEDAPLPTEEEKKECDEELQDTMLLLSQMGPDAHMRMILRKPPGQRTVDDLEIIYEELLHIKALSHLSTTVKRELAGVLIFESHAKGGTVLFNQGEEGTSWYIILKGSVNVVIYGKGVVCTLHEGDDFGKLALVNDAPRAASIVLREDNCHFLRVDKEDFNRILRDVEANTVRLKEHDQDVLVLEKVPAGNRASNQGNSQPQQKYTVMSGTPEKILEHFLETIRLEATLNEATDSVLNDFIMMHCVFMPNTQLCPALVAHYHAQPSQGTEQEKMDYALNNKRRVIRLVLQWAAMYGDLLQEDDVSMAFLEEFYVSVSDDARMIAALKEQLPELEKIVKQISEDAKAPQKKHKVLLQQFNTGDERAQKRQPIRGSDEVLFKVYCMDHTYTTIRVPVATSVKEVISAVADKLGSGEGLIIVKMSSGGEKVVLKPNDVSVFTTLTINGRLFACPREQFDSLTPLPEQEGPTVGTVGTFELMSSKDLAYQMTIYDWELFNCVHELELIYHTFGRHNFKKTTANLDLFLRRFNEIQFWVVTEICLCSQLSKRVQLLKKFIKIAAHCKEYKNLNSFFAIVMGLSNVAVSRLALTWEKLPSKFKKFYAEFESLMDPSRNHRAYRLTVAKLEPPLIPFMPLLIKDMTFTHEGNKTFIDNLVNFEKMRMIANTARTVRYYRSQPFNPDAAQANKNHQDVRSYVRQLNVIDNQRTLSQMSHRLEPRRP
Chain of Cytochrome P450 2C19 (Homo sapiens) (P33261 whole entry, looked up): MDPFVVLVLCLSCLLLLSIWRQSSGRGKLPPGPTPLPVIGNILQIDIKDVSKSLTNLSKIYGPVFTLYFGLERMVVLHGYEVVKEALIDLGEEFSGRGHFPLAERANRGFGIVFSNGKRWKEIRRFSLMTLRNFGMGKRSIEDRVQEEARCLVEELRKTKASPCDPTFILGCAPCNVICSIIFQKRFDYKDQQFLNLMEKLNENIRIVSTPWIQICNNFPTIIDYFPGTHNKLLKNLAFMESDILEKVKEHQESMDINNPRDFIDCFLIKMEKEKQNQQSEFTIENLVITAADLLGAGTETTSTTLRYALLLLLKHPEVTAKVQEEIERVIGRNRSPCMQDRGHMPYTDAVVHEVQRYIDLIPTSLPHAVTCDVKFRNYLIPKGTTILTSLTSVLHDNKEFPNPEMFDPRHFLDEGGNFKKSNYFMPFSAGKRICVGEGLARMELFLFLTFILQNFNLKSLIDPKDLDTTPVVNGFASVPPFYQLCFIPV
Chain of Cytochrome P450 2C9 (Homo sapiens) (P11712 whole entry, looked up): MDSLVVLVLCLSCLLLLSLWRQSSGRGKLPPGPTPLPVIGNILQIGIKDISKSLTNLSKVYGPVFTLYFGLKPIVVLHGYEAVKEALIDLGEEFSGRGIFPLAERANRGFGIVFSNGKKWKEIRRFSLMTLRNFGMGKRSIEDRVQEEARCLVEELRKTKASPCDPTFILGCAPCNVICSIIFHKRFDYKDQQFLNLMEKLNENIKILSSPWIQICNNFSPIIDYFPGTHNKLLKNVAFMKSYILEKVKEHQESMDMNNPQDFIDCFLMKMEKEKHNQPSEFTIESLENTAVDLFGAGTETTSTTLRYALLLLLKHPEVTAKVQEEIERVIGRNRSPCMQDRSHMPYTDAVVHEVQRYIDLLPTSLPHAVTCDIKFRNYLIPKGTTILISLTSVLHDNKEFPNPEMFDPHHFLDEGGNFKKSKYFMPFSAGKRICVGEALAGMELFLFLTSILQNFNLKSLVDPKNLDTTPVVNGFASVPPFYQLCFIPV

OC[C@H]1O[C@H](n2cnc3c(NC4CCCC4)nc(Cl)nc32)[C@@H](O)[C@@H]1O
active: Potency [1] 39.8 µM
inactive: Potency [2] > 46 µM | Potency [3] > 46 µM | Potency [4] | Potency [5] | Potency [6] | Potency [7] | Potency [8]

CNC(=O)Oc1ccc2c(c1)[C@@]1(C)CCN(C)[C@@H]1N2C
active: Potency [14] 1.26 µM and 79.4 nM and 251 nM
inactive: activity change, negative = inhibition ([9]; at 17.2 µM (top of the series)) -5.3% | activity change, negative = inhibition ([9]; at 38 µM (top of the series)) 6.53% | Potency [1] | activity change, negative = inhibition ([10]; at 17.2 µM (top of the series)) -2.84% | activity change, negative = inhibition ([10]; at 38 µM (top of the series)) -3.73% | activity, negative = inhibition ([11]; at 17.2 µM (top of the series)) 5.27% | activity, negative = inhibition ([11]; at 38 µM (top of the series)) -23.2% | Potency [4] | Potency [5] | outcome [12] | Potency [13] | Potency [15] | Potency [16] | Potency [17] | Potency [18] | outcome [19] | outcome [20] | outcome [21] | Potency [7] | Potency [8]

CCC(C)(C)C(=O)O[C@@H]1C[C@@H](C)C=C2C=C[C@H](C)[C@H](CC[C@@H]3C[C@@H](O)CC(=O)O3)[C@H]21
active: Potency [24] 49.4 µM
inactive: Potency [2] > 46 µM | Potency [3] > 46 µM | Potency [4] | Potency [7] | Potency [8] | outcome [22] | outcome [23]
